The source of these data is PubChem BioAssay (Tox21).

Assay [1] in a line: Nuclear factor erythroid 2-related factor 2/antioxidant responsive element (Nrf2/ARE) small molecule agonists: qHTS cell viability counter screen in human keratinocytes (AID 1919968; active = well fitted curve in the direction sought with a large enough effect in the repeat runs; an effect the other way counts as inactive or inconclusive; also: nearly all actives have a fitted effect of over 55% in size; also: potency is read from the fitted curve at half-maximal effect). In a few lines: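 KeratinoSens cells (HaCaT keratinocytes stably carrying an ARE-luciferase reporter) were seeded at 1,500 cells/well and rested 5 h at 37 C/5% CO2. They were then exposed to compounds in DMSO for 23 h. Viability was read by CellTiter-Fluor fluorescence after 1 h.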
Background: qHTS replaces the single test concentration by a dilution series.

Assay [2] deals with Gonadotropin-releasing hormone receptor (Homo sapiens) (UniProt P30968). Nature of the assay: Human gonadotropin-releasing hormone receptor (GnRHR) small molecule agonists, calcium flux assay in GnRHR-HEK293 cells (AID 1920063). Also: nearly all actives have a fitted effect of over 35% in size. In a few lines: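 HEK293 cells stably expressing human GnRHR were plated 18 h at 37 °C, loaded with calcium dye 1 h at 37 °C, then given compound in agonist mode; fluorescence (Ex/Em 480/540) read kinetically for 3 min at 1 s intervals.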
Sequence of Gonadotropin-releasing hormone receptor (Homo sapiens) (P30968 whole entry, looked up): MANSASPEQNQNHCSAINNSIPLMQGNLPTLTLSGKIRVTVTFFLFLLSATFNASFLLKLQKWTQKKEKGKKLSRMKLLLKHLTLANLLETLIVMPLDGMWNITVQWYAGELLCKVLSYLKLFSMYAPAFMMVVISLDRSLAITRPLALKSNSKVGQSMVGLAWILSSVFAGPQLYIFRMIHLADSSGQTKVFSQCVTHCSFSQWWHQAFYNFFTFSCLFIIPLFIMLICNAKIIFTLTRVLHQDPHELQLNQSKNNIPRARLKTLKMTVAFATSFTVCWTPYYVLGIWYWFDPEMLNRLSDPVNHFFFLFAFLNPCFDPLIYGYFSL

For assay [3], the target named is KiSS-1 receptor (Homo sapiens) (UniProt Q969F8). Nature of the assay: Human kisspeptin (KISS1R) small molecule agonists, calcium flux assay in KISS1R-HEK293 cells (AID 1920064; active = well fitted curve in the direction sought with a large enough effect in the repeat runs; an effect the other way counts as inactive or inconclusive). An outline of the steps: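 HEK293 cells stably expressing human KISS1R were plated 18 h at 37 °C, loaded with calcium dye for 1 h at 37 °C, then given compound by pin tool. Fluorescence (Ex/Em 480/540) was read kinetically for 3 min.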
Sequence of KiSS-1 receptor (Homo sapiens) (Q969F8 whole entry, looked up): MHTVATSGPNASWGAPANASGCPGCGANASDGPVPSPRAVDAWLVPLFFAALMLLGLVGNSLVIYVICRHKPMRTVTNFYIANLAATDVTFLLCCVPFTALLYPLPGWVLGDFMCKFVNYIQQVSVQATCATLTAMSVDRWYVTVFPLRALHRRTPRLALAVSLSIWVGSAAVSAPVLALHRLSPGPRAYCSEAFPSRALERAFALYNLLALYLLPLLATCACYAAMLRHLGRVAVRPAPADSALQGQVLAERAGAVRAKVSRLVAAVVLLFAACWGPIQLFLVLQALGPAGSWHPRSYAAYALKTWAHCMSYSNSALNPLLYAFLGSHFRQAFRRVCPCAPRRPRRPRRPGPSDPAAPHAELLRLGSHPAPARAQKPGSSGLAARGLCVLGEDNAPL
A general note: Calcium assays in cells follow changes in intracellular calcium, usually with a dye or a luminescent sensor.

Assay [4] can be described thus: G protein-coupled receptor (GPCR) small molecule agonists, calcium flux assay: HEK293 wild type cell line counter screen (AID 1920065). An outline of the steps: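 Cells were plated and cultured 18 h at 37 C/5% CO2, then loaded with calcium dye for 1 h at 37 C. Compounds in DMSO were pin-transferred in agonist mode, and fluorescence (Ex/Em 480/540) was read kinetically for 3 min at 1 s intervals.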

A short description of assay [5]: p53 small molecule agonists, cell-based qHTS assay with human liver microsomes: qHTS cell viability counter screen (AID 1963579). Also: nearly all actives have a fitted effect of over 45% in size. Also: potency is read from the fitted curve at half-maximal effect. An outline of the steps:
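Cytotoxicity counter screen: p53RE-bla, 4,000 cells/well; 5 h settle, 37 C/5% CO2; cpd + HLM 0.5 mg/mL + NADPH 0.5 mg/mL (final); 16 h, 37 C; CellTiter-Glo, 30 min RT, luminescence.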

Assay [6] in a line: p53 small molecule agonists, cell-based qHTS assay with rat liver microsomes: qHTS cell viability counter screen (AID 1963580). Also: nearly all actives have a fitted effect of over 45% in size. In a few lines: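 In HCT-116 cells carrying a p53 response element-bla reporter, compounds were metabolically activated in situ by rat liver microsomes with NADPH over 16 h. Cell ATP content then served as the cytotoxicity measure.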
For assay [7], the target named is 5-hydroxytryptamine receptor 2A (Homo sapiens) (UniProt P28223). Nature of the assay: 5-hydroxytryptamine receptor 2A (HTR2A) small molecule antagonists, cell-based qHTS assay (AID 1963586). Also: nearly all actives have a fitted effect of over 45% in size. An outline of the steps:
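Antagonist-mode intracellular calcium assay: DOI (4 nM) added after 5 min compound pre-incubation at room temperature to dye-loaded HTR2A-CHO cells. Fluorescence followed for 3 min, sampled every second.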

Assay [8] has the same target. Nature of the assay: 5-hydroxytryptamine receptor 2A (HTR2A) small molecule agonists, cell-based qHTS assay (AID 1963587). Also: nearly all actives have a fitted effect of over 30% in size. In a few lines:
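HTR2A-CHO cells, plated 18 h at 37 C/5% CO2, dye-loaded 1 h at 37 C; compounds in DMSO added by pin tool (agonist mode). Intracellular calcium flux read as kinetic fluorescence on FDSS over 2 min at 1 s intervals.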

Assay [9] deals with Muscarinic acetylcholine receptor M1 (Homo sapiens) (UniProt P11229). Nature of the assay: Cholinergic receptor muscarinic 1 (CHRM1) small molecule antagonists, cell-based qHTS assay (AID 1963588). Also: nearly all actives have a fitted effect of over 40% in size. Also: potency is read from the fitted curve at half-maximal effect. An outline of the steps: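 CHRM1-CHO calcium-flux assay, antagonist mode. Cells were seeded 18 h, dye-loaded 1 h at 37 C and given compound for 5 min at RT, then acetylcholine was added at 50nM. FDSS fluorescence was read 3 min; 15 concentrations, three runs.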
Sequence of Muscarinic acetylcholine receptor M1 (Homo sapiens) (P11229 whole entry, looked up): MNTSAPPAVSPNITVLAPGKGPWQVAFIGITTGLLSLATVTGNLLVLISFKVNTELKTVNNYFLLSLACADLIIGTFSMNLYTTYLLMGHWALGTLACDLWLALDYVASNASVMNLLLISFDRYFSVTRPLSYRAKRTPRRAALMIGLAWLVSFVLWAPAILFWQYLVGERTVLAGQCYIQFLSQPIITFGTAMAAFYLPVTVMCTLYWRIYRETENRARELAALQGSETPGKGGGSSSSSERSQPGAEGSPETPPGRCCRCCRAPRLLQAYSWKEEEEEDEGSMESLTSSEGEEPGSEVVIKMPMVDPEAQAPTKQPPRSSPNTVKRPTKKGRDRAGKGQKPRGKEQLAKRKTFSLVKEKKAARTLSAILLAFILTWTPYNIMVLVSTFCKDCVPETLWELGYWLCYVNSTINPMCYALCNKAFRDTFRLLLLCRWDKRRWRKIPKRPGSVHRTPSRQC

The target is the same in assay [10]. Nature of the assay: Cholinergic receptor muscarinic 1 (CHRM1) small molecule agonists, cell-based qHTS assay (AID 1963589). Also: nearly all actives have a fitted effect of over 35% in size. In a few lines: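 CHO cells stably expressing human CHRM1, seeded 18 h at 37 C/5% CO2, dye-loaded 1 h at 37 C, then given compound in agonist mode; intracellular calcium fluorescence read kinetically at 1 s intervals. Fifteen concentrations, three independent runs.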

The nature of assay [11]: cAMP Responsive Elements (CRE) small molecule agonists, cell-based qHTS assay (AID 1963590). In a few lines: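 CRE-bla HEK 293T cells in DMEM with 10% dialyzed FBS, NEAA, pyruvate and 25 mM HEPES were plated 18 h at 37 C/5% CO2, then exposed to compounds in DMSO for 3 h before LiveBLAzer B/G FRET substrate addition.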
Assay [12] is described as follows: cAMP Responsive Elements (CRE) small molecule antagonists, cell-based qHTS assay (AID 1963591; active = well fitted inhibition curve with a large enough effect in the signal ratio in the repeat runs, not every such curve was filed as active; the % refers to the signal ratio). In a few lines:
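CRE-bla HEK293T cells were plated 18 h at 37 °C/5% CO2, pinned with compound in DMSO, then stimulated with NKH477 at 0.25 uM final for 3 h. LiveBLAzer B/G FRET substrate was added and plates incubated 2 h at room temperature.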

Assay [13] concerns the target Beta-2 adrenergic receptor (Homo sapiens) (UniProt P07550). Nature of the assay: Adrenergic beta2 receptor (ADRB2) small molecule antagonists, cell-based qHTS assay (AID 1963592). Also: series mostly up to about 92 µM; nearly all actives have a fitted effect of over 50% in size. In a few lines: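 Cells (CHO, stable ADRB2 overexpression) incubated 18-20hr at 37C; compounds added from DMSO; agonist mix (1nM isoproterenol, 100uM IBMX, 25uM Ro-20-1724) added; 0.5hr RT; d2-cAMP and anti-cAMP-cryptate added; 1hr RT; 665/615 nm read.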

Assay [14] has the same target. Nature of the assay: Adrenergic beta2 receptor (ADRB2) small molecule agonists, cell-based qHTS assay (AID 1963593).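 Also: CHO cells stably overexpressing human ADRB2.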 An outline of the steps:
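CHO cells stably over-expressing ADRB2 were plated overnight at 37C, then dosed with compounds plus a stimulation mix containing 100uM IBMX and 25uM Ro-20-1724 for 0.5hr at room temperature. cAMP was measured by HTRF competition, 1hr.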

The target of assay [15] is D(2) dopamine receptor (Homo sapiens) (UniProt P14416). Nature of the assay: Dopamine D2 receptor (DRD2) small molecule agonists, cell-based qHTS assay (AID 1963594). Also: nearly all actives have a fitted effect of over 35% in size. In a few lines: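 HEK293 cells stably expressing DRD2 were cultured 24 h at 37 C, then given Ro20-1724 (0.1 mM final) and compounds for 10 min at room temperature. NKH477 (200nM) was then added for 30 min. cAMP was read by HTRF.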
Sequence of D(2) dopamine receptor (Homo sapiens) (P14416 whole entry, looked up): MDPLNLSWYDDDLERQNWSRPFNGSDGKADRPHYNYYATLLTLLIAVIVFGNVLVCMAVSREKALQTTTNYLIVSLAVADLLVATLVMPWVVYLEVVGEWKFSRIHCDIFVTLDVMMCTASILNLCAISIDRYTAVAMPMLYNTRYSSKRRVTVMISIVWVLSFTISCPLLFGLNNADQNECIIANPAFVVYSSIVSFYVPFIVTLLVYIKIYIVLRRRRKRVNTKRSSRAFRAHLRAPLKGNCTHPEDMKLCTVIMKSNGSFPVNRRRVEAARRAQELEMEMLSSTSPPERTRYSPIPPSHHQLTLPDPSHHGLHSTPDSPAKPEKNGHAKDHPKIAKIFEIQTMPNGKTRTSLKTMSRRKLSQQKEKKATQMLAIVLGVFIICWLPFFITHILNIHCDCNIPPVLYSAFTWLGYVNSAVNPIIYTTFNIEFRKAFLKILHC

Assay [16] in a line: p53 small molecule agonists, cell-based qHTS assay: qHTS cell viability counter screen (AID 1963581). Also: nearly all actives have a fitted effect of over 45% in size. Also: potency is read from the fitted curve at half-maximal effect. An outline of the steps:
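p53RE-bla HCT-116 cells were exposed to compounds for 16 h at 37 C; after the beta-lactamase FRET read in the same wells, CellTiter-Glo was added and luminescence (intracellular ATP) read after 30 min at room temperature.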

In assay [17] the target is D(2) dopamine receptor (Homo sapiens) (UniProt P14416). Nature of the assay: Dopamine D2 receptor (DRD2) small molecule antagonists, cell-based qHTS assay (AID 1963595; active = well fitted inhibition curve with a large enough effect in the signal ratio in the repeat runs, with a control signal flat; the % refers to the signal ratio). An outline of the steps: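 Antagonist mode in DRD2-HEK293 cells: after compound addition with 0.1 mM Ro20-1724, cells received quinpirole (12 nM) and NKH477 (200 nM) for 30 min at room temperature; HTRF cAMP read after 1 h detection.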

The nature of assay [18]: p53 small molecule agonists, cell-based qHTS assay (AID 1963582; active = well fitted activation curve with a large enough effect in the signal ratio in the repeat runs, not every such curve was filed as active; the % refers to the signal ratio; also: potency is read from the fitted curve at half-maximal effect). An outline of the steps:
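p53RE-bla beta-lactamase reporter cells rested 5 h at 37 C/5% CO2, then received compounds in DMSO by pin transfer and were incubated 16 h at 37 C. LiveBLAzer B/G FRET substrate was loaded for 2 h at room temperature before fluorescence reading.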

Each structure is given as a SMILES string. A number with no mark means an inactive call. Inconclusive results are not listed. Activity calls are given as the source filed them. Unless noted, calls follow the shape of the full dose curve.

Sequence of 5-hydroxytryptamine receptor 2A (Homo sapiens) (P28223 whole entry, looked up): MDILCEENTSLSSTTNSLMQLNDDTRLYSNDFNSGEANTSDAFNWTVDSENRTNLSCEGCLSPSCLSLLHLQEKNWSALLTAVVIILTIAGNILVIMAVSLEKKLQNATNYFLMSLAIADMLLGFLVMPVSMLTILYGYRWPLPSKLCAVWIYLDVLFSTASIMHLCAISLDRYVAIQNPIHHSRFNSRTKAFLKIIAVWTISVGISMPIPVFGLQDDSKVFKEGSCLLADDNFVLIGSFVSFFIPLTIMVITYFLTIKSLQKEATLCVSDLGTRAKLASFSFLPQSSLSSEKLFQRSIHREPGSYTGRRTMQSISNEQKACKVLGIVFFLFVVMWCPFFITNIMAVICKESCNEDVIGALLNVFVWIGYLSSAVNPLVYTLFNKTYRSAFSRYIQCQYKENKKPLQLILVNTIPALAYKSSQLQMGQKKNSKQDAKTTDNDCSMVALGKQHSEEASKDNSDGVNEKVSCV
Sequence of Beta-2 adrenergic receptor (Homo sapiens) (P07550 whole entry, looked up): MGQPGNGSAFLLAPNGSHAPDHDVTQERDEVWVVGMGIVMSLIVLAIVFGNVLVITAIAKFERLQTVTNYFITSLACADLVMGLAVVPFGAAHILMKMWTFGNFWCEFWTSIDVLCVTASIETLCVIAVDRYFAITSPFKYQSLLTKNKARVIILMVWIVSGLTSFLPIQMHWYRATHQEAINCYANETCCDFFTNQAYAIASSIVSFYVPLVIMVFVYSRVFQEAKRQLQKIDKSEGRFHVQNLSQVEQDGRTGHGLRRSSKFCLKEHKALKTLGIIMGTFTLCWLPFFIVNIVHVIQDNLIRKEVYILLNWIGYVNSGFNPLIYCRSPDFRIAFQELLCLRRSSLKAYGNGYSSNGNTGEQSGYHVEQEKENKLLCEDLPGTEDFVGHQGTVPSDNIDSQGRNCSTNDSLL

`CC1=NN(c2cccc(S(=O)(=O)O)c2)C(=O)C1`: the Potency result in [1], in assay [2], in assay [3], in assay [4], in assay [5] and in assay [6] was “inactive” throughout. Besides, the Potency entry in assay [7], in assay [8], in assay [9], in [10], in assay [11] and in assay [12] was “inactive” throughout. Moreover, the Potency result in [13], in assay [14] and in assay [15] was “inactive” in each case.
Turning to `Cc1oc(=O)oc1CN1CCN(c2cc3c(cc2F)c(=O)c(C(=O)O)c2n3C(C)S2)CC1` (stereo not drawn), the Potency result in [1], in assay [2], in [3], in [4], in assay [5] and in assay [6] was “inactive” throughout. Besides, the Potency entry in assay [16], in assay [8], in [9], in assay [10] and in assay [15] was “inactive” each time.
For `Cc1c[nH]c(=S)[nH]c1=O`, the Potency result in assay [1], in assay [2], in assay [3], in [4], in assay [5] and in assay [6] was “inactive” throughout. Also, the Potency result in assay [16], in assay [7], in assay [8], in assay [9], in [11] and in assay [12] was “inactive” throughout. Moreover, the Potency result in [13], in assay [14], in assay [15] and in assay [17] was “inactive” each time.
As for `C=C(C)C(=O)OCCOc1ccccc1`, the Potency entry in [1], in assay [2], in [3], in [4], in assay [5] and in [6] was “inactive” in each case. The Potency result in assay [8], in assay [9], in assay [10], in assay [11], in assay [13] and in assay [15] was “inactive” each time. Also, the Potency result in assay [17] is “inactive”.
For `CO[Si](C)(OC)OC`, the Potency entry in [1], in [2], in assay [3], in [4], in assay [5] and in [6] was “inactive” each time. Besides, the Potency entry in assay [16], in assay [7], in assay [8], in [11], in assay [12] and in assay [13] was “inactive” throughout. For the same molecule, the Potency result in assay [15] is “inactive”.
Turning to `CCCCCCCC/C=C\CCCCCCCC(=O)OCCO`, the Potency entry in [1], in assay [2], in assay [3], in [4], in assay [5] and in [6] was “inactive” each time. Also, the Potency entry in assay [7], in [8], in [9], in [10], in [13] and in assay [14] was “inactive” each time. In addition, the Potency entry in assay [15] and in assay [17] was “inactive” in each case.
`CC(C)C[C@H](NC(=O)[C@H](Cc1ccccc1)NC(=O)c1cnccn1)B(O)O`: the Potency was 596 nM (active) in assay [1], 890 nM (active) in assay [5], 707 nM (active) in assay [16] and 14.1 nM (active) in assay [18]. Also, the Potency result in assay [2], in assay [3], in assay [4], in assay [7], in [8] and in [9] was “inactive” throughout. Also, the Potency entry in [10], in assay [11], in assay [13], in assay [15] and in assay [17] was “inactive” in each case.
In the case of `CC1=C(C=O)C(C)(C)CCC1`, the Potency entry in assay [1], in assay [2], in assay [3], in [4], in assay [5] and in assay [6] was “inactive” each time. In addition, the Potency result in [16], in assay [7], in assay [8], in assay [9], in assay [11] and in assay [12] was “inactive” each time. The Potency result in assay [13], in assay [14], in [15] and in assay [17] was “inactive” in each case.
As to `COc1ccc2cc1Oc1ccc(cc1)C[C@H]1c3c(cc4c(c3Oc3cc5c(cc3OC)CCN(C)[C@@H]5C2)OCO4)CCN1C`, the values for the Potency in assay [1] and in [9] were 23700 nM (active) and 20500 nM (active), respectively. The Potency result in assay [2], in assay [3], in assay [4], in assay [5], in assay [6] and in assay [10] was “inactive” throughout. Besides, the Potency entry in [13] and in assay [15] was “inactive” each time.
